Assay results published in PubChem BioAssay (EPA / NIEHS).
Activity calls are given as the source filed them. How the source made its calls: active means hit-call score of the fitted dose curve at least 0.9, where 1 is the maximum; inactive means score below 0.9.

Columns and labels:
[1] = read-out: Thrombomodulin, THBD (gene 7056); experiment: BSK_CASM3C_Thrombomodulin: BioMAP Diversity Plus: CASM3C Assay for Thrombomodulin Biomarker Activity (AID 2283051); details: primary human coronary artery smooth muscle cells; actives raise or lower the signal;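 further: thrombomodulin protein level measured by ELISA 24 h after dosing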
[2] = read-out: Tissue Factor, F3 (gene 2152); experiment: BSK_CASM3C_TissueFactor: BioMAP Diversity Plus: CASM3C Assay for Tissue Factor Biomarker Activity (AID 2283052); details: primary human coronary artery smooth muscle cells; actives raise or lower the signal;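 further: cell surface tissue factor protein level read by ELISA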
[3] = read-out: Interferon-gamma inducible Protein 10 (IP10), CXCL10 (gene 3627); experiment: BSK_hDFCGF_IP10: BioMAP Diversity Plus: hDFCGF Assay for Interferon-gamma inducible Protein 10 (IP10) Biomarker Activity (AID 2283053); details: primary human foreskin fibroblasts; actives raise or lower the signal
In short: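 ELISA quantification of IP-10 after a 24 h chemical exposure of human dermal foreskin fibroblast primary cultures. Both increases and decreases versus DMSO fitted.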

[4] = read-out: Urokinase-type plasminogen activator receptor (uPAR), PLAUR (gene 5329); experiment: BSK_CASM3C_uPAR: BioMAP Diversity Plus: CASM3C Assay for Urokinase-type plasminogen activator receptor (uPAR) Biomarker Activity (AID 2283054); details: primary human coronary artery smooth muscle cells; actives raise or lower the signal;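 further: cell-surface uPAR protein level quantified by ELISA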
[5] = read-out: Vascular cell adhesion molecule 1 (VCAM1), VCAM1 (gene 7412); experiment: BSK_CASM3C_VCAM1: BioMAP Diversity Plus: CASM3C Assay for Vascular cell adhesion molecule 1 (VCAM1) Biomarker Activity (AID 2283055); details: primary human coronary artery smooth muscle cells; actives raise or lower the signal;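 further: VCAM-1 protein level quantified by ELISA on the cells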
[6] = read-out: Collagen III, COL3A1 (gene 1281); experiment: BSK_hDFCGF_CollagenIII: BioMAP Diversity Plus: hDFCGF Assay for Collagen III Biomarker Activity (AID 2283056); details: primary human foreskin fibroblasts; actives raise or lower the signal
In short: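 hDFCGF primary human dermal fibroblasts; 24 h chemical exposure; collagen III by ELISA; bidirectional curve fit vs DMSO baseline (gain or loss of signal).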

[7] = read-out: Epidermal growth factor receptor (EGFR), EGFR (gene 1956); experiment: BSK_hDFCGF_EGFR: BioMAP Diversity Plus: hDFCGF Assay for Epidermal growth factor receptor (EGFR) Biomarker Activity (AID 2283057); details: primary human foreskin fibroblasts; actives raise or lower the signal
In short: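 EGFR levels by ELISA in human dermal fibroblast cultures, 24 h post-treatment, fitted bidirectionally versus DMSO. Parallel wells stained with sulforhodamine B to detect overt cytotoxicity.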

[8] = read-out: Interleukin-8 (IL8), CXCL8 (gene 3576); experiment: BSK_hDFCGF_IL8: BioMAP Diversity Plus: hDFCGF Assay for Interleukin-8 (IL8) Biomarker Activity (AID 2283058); details: primary human foreskin fibroblasts; actives raise or lower the signal
In short: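 ELISA read-out of IL-8 from primary human foreskin fibroblast cultures taken 24 h after dosing; values are bidirectional fits relative to DMSO vehicle.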

[9] = BSK_hDFCGF_Proliferation: Cell Proliferation Assessment in the BioMAP Diversity Plus: hDFCGF Assay (AID 2283059); details: primary human foreskin fibroblasts;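 further: curves fitted for both rise and fall of signal versus DMSO baseline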
In short: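 Sub-confluent human foreskin fibroblast cultures receive test chemical […]. Relative cell number is quantified by sulforhodamine B staining (0.1%, after 10% TCA fixation) at 560 nm, with bidirectional fitting referenced to DMSO.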

[10] = read-out: Macrophage colony-stimulating factor (MCSF), CSF1 (gene 1435); experiment: BSK_hDFCGF_MCSF: BioMAP Diversity Plus: hDFCGF Assay for Macrophage colony-stimulating factor (MCSF) Biomarker Activity (AID 2283060); details: primary human foreskin fibroblasts; actives raise or lower the signal
In short: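 ELISA read-out of M-CSF in human dermal foreskin fibroblast cultures, 24 h after chemical dosing; gain or loss of signal fitted bidirectionally relative to DMSO baseline.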

[11] = BSK_hDFCGF_SRB: Viability Assessment in the BioMAP Diversity Plus: hDFCGF Assay (AID 2283061); details: primary human foreskin fibroblasts;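 further: cells exposed to compound for 24 h before the read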
In short: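 Primary human foreskin fibroblasts; 24 h post-dose; fixed 10% TCA, stained 0.1% SRB, A560 read; total protein as overt cytotoxicity measure; curves fit bidirectionally vs DMSO control.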

[12] = read-out: TIMP metallopeptidase inhibitor 1 (TIMP1), TIMP1 (gene 7076); experiment: BSK_hDFCGF_TIMP1: BioMAP Diversity Plus: hDFCGF Assay for TIMP metallopeptidase inhibitor 1 (TIMP1) Biomarker Activity (AID 2283062); details: primary human foreskin fibroblasts; actives raise or lower the signal
In short: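 ELISA readout of TIMP-1 from human dermal foreskin fibroblast cultures 24 h post-dosing. Curves were fitted in both directions against DMSO baseline, with SRB total-protein staining in parallel cultures as a cytotoxicity check.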

[13] = read-out: Monokine induced gamma interferon (MIG), CXCL9 (gene 4283); experiment: BSK_hDFCGF_MIG: BioMAP Diversity Plus: hDFCGF Assay for Monokine induced gamma interferon (MIG) Biomarker Activity (AID 2283063); details: primary human foreskin fibroblasts; actives raise or lower the signal
In short: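 Fibroblasts (human foreskin, primary) dosed, 24 h, MIG by ELISA; fit bidirectional vs DMSO.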

[14] = read-out: Matrix Metallopeptidase 1 (MMP1), MMP1 (gene 4312); experiment: BSK_hDFCGF_MMP1: BioMAP Diversity Plus: hDFCGF Assay for Matrix Metallopeptidase 1 (MMP1) Biomarker Activity (AID 2283064); details: primary human foreskin fibroblasts; actives raise or lower the signal
In short: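 MMP1 levels quantified by ELISA 24 h after dosing human dermal fibroblast cultures, with parallel SRB total-protein staining for overt cytotoxicity. Data fitted in both directions against DMSO baseline.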

[15] = read-out: Vascular cell adhesion molecule 1 (VCAM1), VCAM1 (gene 7412); experiment: BSK_hDFCGF_VCAM1: BioMAP Diversity Plus: hDFCGF Assay for Vascular cell adhesion molecule 1 (VCAM1) Biomarker Activity (AID 2283065); details: primary human foreskin fibroblasts; actives raise or lower the signal;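 on AC50: VCAM-1 protein level quantified by ELISA after 24 h chemical exposure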
In short: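 ELISA read-out of VCAM-1 on human skin fibroblasts, 24 h post-dose; gain or loss of signal fitted bidirectionally against DMSO baseline.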

[16] = read-out: Plasminogen activator inhibitor-1 (PAI1), SERPINE1 (gene 5054); experiment: BSK_hDFCGF_PAI1: BioMAP Diversity Plus: hDFCGF Assay for Plasminogen activator inhibitor-1 (PAI1) Biomarker Activity (AID 2283066); details: primary human foreskin fibroblasts; actives raise or lower the signal
In short: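 PAI-1 levels in human dermal foreskin fibroblasts were quantified by ELISA 24 h after dosing, with gain or loss analysed against DMSO. Overt cytotoxicity was checked by sulforhodamine B total-protein staining in parallel cultures.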

[17] = read-out: Intercellular Adhesion Molecule 1 (ICAM1), ICAM1 (gene 3383); experiment: BSK_KF3CT_ICAM1: BioMAP Diversity Plus: KF3CT Assay for Intercellular Adhesion Molecule 1 (ICAM1) Biomarker Activity (AID 2283067); details: primary human keratinocytes with fibroblasts; actives raise or lower the signal
In short: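 ELISA readout of ICAM-1; KF3CT human skin co-culture (keratinocytes + foreskin fibroblasts), 24 h post-dose; gain/loss fit vs DMSO baseline.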

[18] = read-out: Interferon-gamma inducible Protein 10 (IP10), CXCL10 (gene 3627); experiment: BSK_KF3CT_IP10: BioMAP Diversity Plus: KF3CT Assay for Interferon-gamma inducible Protein 10 (IP10) Biomarker Activity (AID 2283068); details: primary human keratinocytes with fibroblasts; actives raise or lower the signal
In short: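 ELISA read-out of IP-10 after 24 h chemical dosing of human skin primary co-culture (keratinocytes, foreskin fibroblasts). Gain or loss of signal relative to DMSO, bidirectional curve fit.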

[19] = BSK_KF3CT_SRB: Viability Assessment in the BioMAP Diversity Plus: KF3CT Assay (AID 2283069); details: primary human keratinocytes with fibroblasts;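 further: read 24 h after compound addition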
In short: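 Cytotoxicity was gauged by SRB staining (0.1% SRB, 10% TCA fixation, 560 nm) of parallel cultures at 24 h. The cells were primary human skin keratinocytes co-cultured with fibroblasts, and activity was fitted in both directions against DMSO.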

[20] = read-out: Interleukin-1 alpha (IL1a), IL1A (gene 3552); experiment: BSK_KF3CT_IL1a: BioMAP Diversity Plus: KF3CT Assay for Interleukin-1 alpha (IL1a) Biomarker Activity (AID 2283070); details: primary human keratinocytes with fibroblasts; actives raise or lower the signal
In short: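 IL-1a was detected by ELISA 24 h after chemical treatment of a co-culture of human skin keratinocytes and foreskin fibroblasts. Gain or loss of signal was fitted against the DMSO baseline.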

Measured: AC50

C[C@]12CCC(=O)C[C@@H]1CC[C@@H]1[C@@H]2CC[C@]2(C)[C@@H](O)CC[C@@H]12
inactive: all assays above

CC(C)c1ccc(CO)cc1
inactive: all assays above

O=Cc1cccc(Oc2ccccc2)c1
inactive: all assays above

CCOP(=S)(OCC)Oc1ccc(S(C)=O)cc1 (centres undefined)
inactive: all assays above

O=C(Nc1ccc2[nH]ccc2c1)c1cc2cc(F)ccc2n1Cc1cccc(F)c1
inactive: [7]
active: [1] 33 µM | [2] 20 µM | [3] 3.33 µM | [4] 14.6 µM | [5] 29.2 µM | [6] 1.93 µM | [8] 5.96 µM | [9] 2.53 µM | [10] 3.18 µM | [11] 3.36 µM | [12] 3.93 µM | [13] 4.77 µM | [14] 3.37 µM | [15] 2.65 µM | [16] 2.69 µM | [17] 8.14 µM | [18] 7.21 µM | [19] 5.91 µM | [20] 6.68 µM

C=CC(=O)OCCCCCC(C)C
inactive: all assays above

O=C(OC1CCCCC1)c1ccccc1C(=O)OC1CCCCC1
inactive: [4] | [5] | [17] | [18] | [19]
active: [1] 20.9 µM | [2] 33 µM | [3] 13.4 µM | [6] 5.33 µM | [7] 20.9 µM | [8] 34.9 µM | [9] 10.2 µM | [10] 11 µM | [11] 9.82 µM | [12] 14.3 µM | [13] 16.4 µM | [14] 20.9 µM | [15] 6.34 µM | [16] 12.3 µM | [20] 15.3 µM

COC(=O)c1sccc1S(=O)(=O)NC(=O)Nc1nc(C)nc(OC)n1
inactive: all assays above

COP(=S)(OC)Oc1cc(Cl)c(Cl)cc1Cl
active: [5] 16.5 µM | [6] 20 µM | [15] 25.4 µM
not listed: [10]
inactive: all other assays above

COC(=O)Cc1ccccc1
inactive: all assays above

Nc1ccc(-c2ccc(N)c(Cl)c2)cc1Cl
active: [2] 11.6 µM | [9] 0.922 µM
inactive: all other assays above

COP(=S)(OC)Oc1ccc(Sc2ccc(OP(=S)(OC)OC)cc2)cc1
active: [1] 12.6 µM | [9] 20 µM | [16] 0.382 µM | [18] 20 µM
inactive: all other assays above
